FBA Mtb inh: Mtb FBA enzyme inhibitors, primary screen, biochemical, fluorescence, strain H37Rv; Fructose-bisphosphate aldolase (Mycobacterium tuberculosis (strain ATCC 25618 / H37Rv)), …; purified M. tuberculosis FBA, fluorescence read-out; inhibition, % at 1 µM; 360,000 compounds, 2.3% hits;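 further: 0% = vehicle and 100% = reference inhibitor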
Mtb UGM inh: M. tuberculosis UGM enzyme inhibitors, primary screen, biochemical, fluorescence polarization, single point; purified UGM, fluorescence polarization probe displacement; inhibition, % at 10 µM; 320,000 compounds, 0.06% hits; AID 504406, 2011; in the data active means inhibition above about 10%, passing the limit was not always enough
Target sequence (P9WIQ1 whole entry, looked up): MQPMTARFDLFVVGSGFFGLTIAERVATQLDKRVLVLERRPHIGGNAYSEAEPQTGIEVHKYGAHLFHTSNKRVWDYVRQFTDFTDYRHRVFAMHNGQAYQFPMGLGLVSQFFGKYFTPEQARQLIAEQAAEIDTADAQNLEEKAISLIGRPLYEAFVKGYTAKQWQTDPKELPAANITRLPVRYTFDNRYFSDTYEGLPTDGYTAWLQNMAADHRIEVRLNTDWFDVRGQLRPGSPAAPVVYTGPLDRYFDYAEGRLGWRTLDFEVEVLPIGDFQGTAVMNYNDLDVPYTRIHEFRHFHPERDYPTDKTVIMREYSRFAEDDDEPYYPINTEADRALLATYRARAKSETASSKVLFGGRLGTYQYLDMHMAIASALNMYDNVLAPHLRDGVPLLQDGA
Mtb betalactam: beta-lactam sensitization of Mtb H37Rv, H37Rv; AID 434955, 2010; M. tuberculosis H37Rv growth with meropenem, percent inhibition; 330,000 compounds, 0.27% hits; inhibition, % at 25 µM; call rule not given here;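 further: growth measured after seven days incubation then overnight dye step; 0% = bacteria only wells and 100% = bacteria with antibiotic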
GDH-TPI counter-1: GDH-TPI coupling enzyme inhibitors, primary screen, artefact control for M. tuberculosis FBA inhibitor project, biochemical, absorbance, full deck. GDH-TPI coupled enzyme counterscreen, NADH absorbance. 360,000 compounds, 1.2% hits. AID 588335, 2011. inhibition, % at 4.8 µM; in the data active means inhibition above about 30%;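 further: 0% = DMSO wells and 100% = wells lacking the enzyme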
Rv3671c protease: Rv3671c serine protease inhibitors, primary screen, biochemical, fluorescence polarization, M. tuberculosis H37Rv; inhibition, % at 5.96 µM; P9WHR9; 320,000 compounds, 0.048% hits; in the data active means inhibition above about 38%;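 further: extracellular domain of Rv3671c used as enzyme; 0% = enzyme with DMSO and 100% = no enzyme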
SSB-PriA inh: inhibitors of Klebsiella pneumoniae PriA binding to SSB C-terminal tail, primary screen, biochemical, AlphaScreen; AlphaScreen SSBct-PriA binding, biotinylated peptide; 430,000 compounds, 0.6% hits; inhibition, % at 33 µM; PriA–SSB C-terminal tail interaction (Klebsiella pneumoniae); in the data active means inhibition mostly above about 37%, no sharp cut-off; inactive means mostly below about 20%;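 further: plate controls were negative control peptide for no effect and reference peptide for full effect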
Mtb FBA inh conf: M. tuberculosis aldolase blockers, biochemical, fluorescence, strain H37Rv, confirmation; shares compounds with FBA Mtb inh; purified M. tuberculosis FBA, fluorescence read-out; inhibition, % at 1 µM; 5,600 compounds, 78% hits;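 further: 0% = vehicle wells and 100% = reference inhibitor wells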
GDH-TPI counter-2: GDH-TPI coupling enzyme inhibitors, artefact control for M. tuberculosis FBA inhibitor project, biochemical, fluorescence, high throughput; 5,600 compounds, 81% hits; shares compounds with FBA Mtb inh; GDH-TPI coupled enzyme counterscreen; inhibition, % at 1 µM; AID 652141, 2013; in the data active means inhibition above about 10%
An asterisk follows results filed as active. Rows were chosen to be rich in hits. Some 3.2% of all compounds tested hit in one or more screens of this group. Unless noted, no stated cut-off is given here; in the data, active means inhibition above about 27%; inactive means the rest.

For CN(C)c1ccc2c(O)cc(=O)n(C)c2c1 the results were FBA Mtb inh 37*, Mtb UGM inh 0, Mtb betalactam -5, GDH-TPI counter-1 18, Rv3671c protease 1, SSB-PriA inh -14, Mtb FBA inh conf 29* and GDH-TPI counter-2 25*.
Screening Cc1c(OCC(=O)NCCCN2CCOCC2)ccc2c1oc(=O)c1ccccc12 returned FBA Mtb inh 47*, Mtb UGM inh 1, Mtb betalactam 2, GDH-TPI counter-1 7, Rv3671c protease 0, SSB-PriA inh -9, Mtb FBA inh conf 98* and GDH-TPI counter-2 68*.
`CCOC(=O)c1c(N=Cc2cc(C)ccc2O)sc2c1CCC2` gave SSB-PriA inh -2.
O=c1c2nc(N3CCCC3)sc2c(-c2cccs2)nn1Cc1cccc(F)c1 was read as SSB-PriA inh -9.
`CCC1C(=O)NC(=O)NC1=O` gave SSB-PriA inh -14.
Screening CC(=O)N(CC(=O)Nc1nn(-c2ccccc2)nc1C(N)=O)Cc1ccccc1 returned FBA Mtb inh 43*, Mtb UGM inh -3, Mtb betalactam 1, GDH-TPI counter-1 2, Rv3671c protease 0, SSB-PriA inh -12, Mtb FBA inh conf 1 and GDH-TPI counter-2 -3.
COCCn1c(=N)c(C(=O)NCCc2ccc(OC)cc2)cc2c(=O)n3cccc(C)c3nc21 was read as FBA Mtb inh 5, Mtb UGM inh -1, Mtb betalactam -6, GDH-TPI counter-1 8, Rv3671c protease -1 and SSB-PriA inh -4.
Screening CCCCc1cc(=O)oc2cc(C)cc(OC(C)C(=O)NCC3CCC(C(=O)O)CC3)c12 (stereo not drawn) returned FBA Mtb inh 79*, Mtb UGM inh 0, Mtb betalactam -13, GDH-TPI counter-1 7, Rv3671c protease -4, SSB-PriA inh -4, Mtb FBA inh conf 1 and GDH-TPI counter-2 -5.
For CC(=O)OC(C)(C)C(=O)Nc1ccc(-c2csc(Nc3cccnc3)n2)cc1 the results were SSB-PriA inh -2.
COc1ccc2nc(NC(N)=NC(=S)Nc3c(C)cccc3C)nc(C)c2c1 was read as SSB-PriA inh -1.
For COc1ccc(-c2nc(C#N)c(NCc3ccc(F)cc3)o2)cc1OC the results were FBA Mtb inh 103*, Mtb UGM inh 1, Mtb betalactam 8, GDH-TPI counter-1 10, Rv3671c protease 6, SSB-PriA inh -1, Mtb FBA inh conf 74* and GDH-TPI counter-2 55*.
`O=C(O)c1ccccc1-c1ccccc1C(=O)Nc1ccc2c(c1)oc(=O)c1ccccc12` gave FBA Mtb inh 34*, GDH-TPI counter-1 30, Mtb FBA inh conf 2 and GDH-TPI counter-2 -3.
`Nc1cccc2[nH]c(=O)c3ccccc3c12` gave FBA Mtb inh 61*, GDH-TPI counter-1 18, SSB-PriA inh 11, Mtb FBA inh conf 199* and GDH-TPI counter-2 158*.

Screening data as filed in PubChem BioAssay.
